Assay outcomes (PubChem BioAssay)
GLP-1R inv ag: qHTS of GLP-1 Receptor Inverse Agonists (Inhibition Mode); Glucagon-like peptide 1 receptor (Homo sapiens), P43220; HEK293 GLP-1R CRE-luciferase, luminescence, 24 h; GLP-1R form is constitutively active; Potency, µM (titrated, usually from 38.3 µM), without a hit: top-dose activity change, negative = inhibition, usual class: inhibitors; 1.6% of 410,000 active; note: % is set by controls: 0 for no effect and ±100 for the full control effect; nearly all actives have a fitted effect of over 55% in size
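Inverse agonists were sought by their lowering of basal cAMP reporter luciferase output in HEK293 cells stably carrying constitutively active human GLP-1R, after 24 h compound treatment.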
HEK293 tox: qHTS of GLP-1 Receptor Inverse Agonists: Cytotox Screen | HEK293 cAMP-luciferase reporter cells, luminescence, 24 h | Potency, µM (series often up to 38.3 µM), without a hit: at the top dose activity change, negative = inhibition, hits mostly inhibitors | 0.13% of 410,000 active | AID 624418, 2012;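 note: loss of luciferase light is scored as toxicity; % is set by controls: 0 for no effect and ±100 for the full control effect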
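1536-well qHTS counterscreen of the MLSMR; 200 cells/uL, 12 h pre-incubation, 23 nL cpd, 24 h at 37 deg C 5% CO2, luciferase detection reagent, 12 min RT, luminescence. Inhibition = undesired.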
PTHR1 ag: qHTS for PTHR1 Agonists: Primary Screen. Parathyroid hormone/parathyroid hormone-related peptide receptor (Homo sapiens), Q03431. HEK293 GP2 PTHR1 cells, GloSensor cAMP luminescence, 1 h. Potency, µM (series often up to 115 µM), inactives show at the highest dose activation, most hits filed as activators. 0.075% of 410,000 active. AID 743266, 2014; note: nearly all actives have a fitted effect of over 55% in size
Target sequence (Q03431 whole entry, looked up): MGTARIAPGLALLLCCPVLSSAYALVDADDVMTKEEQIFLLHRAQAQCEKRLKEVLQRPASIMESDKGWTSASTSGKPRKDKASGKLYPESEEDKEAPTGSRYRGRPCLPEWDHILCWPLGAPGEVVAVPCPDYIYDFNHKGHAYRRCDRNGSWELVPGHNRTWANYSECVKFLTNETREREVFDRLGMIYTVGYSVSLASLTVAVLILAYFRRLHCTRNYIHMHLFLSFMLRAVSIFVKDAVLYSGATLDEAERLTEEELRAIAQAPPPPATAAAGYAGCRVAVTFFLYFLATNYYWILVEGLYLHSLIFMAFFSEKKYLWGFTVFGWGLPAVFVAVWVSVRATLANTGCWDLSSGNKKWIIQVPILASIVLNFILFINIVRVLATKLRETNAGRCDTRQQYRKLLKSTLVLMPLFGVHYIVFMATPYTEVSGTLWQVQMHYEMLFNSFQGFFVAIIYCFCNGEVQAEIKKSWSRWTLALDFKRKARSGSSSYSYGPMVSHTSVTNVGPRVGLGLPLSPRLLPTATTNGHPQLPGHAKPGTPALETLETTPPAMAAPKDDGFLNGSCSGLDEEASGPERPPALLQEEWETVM
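HEK-293-derived GP2 cells expressing PTHR1 and a GloSensor cAMP reporter, 3,000/well, plated overnight, given luciferin plus IBMX (each 0.5 mM as added) for 1 h at 37 °C, then compound for 1 h at 37 °C. Luminescence was read after 15 min at room temperature.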
GLP1R ag: qHTS of GLP-1 Receptor Agonists. Glucagon-like peptide 1 receptor (Homo sapiens), P43220. HEK293 GLP-1R CRE-luciferase, luminescence, 4-6 h; cells express a hypersensitive GLP-1R form. Potency, µM (doses to about 45.6 µM), without a hit: at the top dose activation, actives largely listed as activators. 0.007% of 380,000 active; note: % of control where 0% means no effect
Numbers without * were called inactive; [ ] = remark or other dose. This is a sample that favours compounds with a hit; in the whole collection about 1.7% have one here. Calls come from the whole dose curve; as a rule, active = well fitted curve in the direction sought with a large enough effect; inconclusive = small, poorly fitted or top-dose-only effect, or another doubt; inactive = no such curve, though single readings can be large; an effect the other way counts as inactive or inconclusive. Potency is the fitted concentration of half-maximal effect.

`O=C(NCCc1ccccc1)c1oc2ccccc2c1COc1ccccc1` gave GLP-1R inv ag 3.2µM*, HEK293 tox 16%, PTHR1 ag -6% and GLP1R ag 12%.
Nc1cc(=O)[nH]n1C1CCCCC1 was read as GLP-1R inv ag 13%, HEK293 tox 7%, PTHR1 ag -20% and GLP1R ag 6%.
`O=C1/C(=C\c2ccc(O)cc2)SC(=S)N1Cc1ccccc1` gave GLP-1R inv ag 11µM*, HEK293 tox 7%, PTHR1 ag -18% and GLP1R ag -2%.
`Cc1ccc(CSCc2nnc(SCC(=O)N3CCN(c4ccccc4)CC3)n2C)cc1` gave GLP-1R inv ag 7.9µM*, HEK293 tox 16%, PTHR1 ag -45%[57.5 µM] and GLP1R ag 0%.
`CSCCC(NC(=O)[C@H](Cc1c[nH]c2ccccc12)NC(=O)CNC(=O)[C@H](CCSC)NC(=O)[C@H](Cc1ccc(OS(=O)(=O)O)cc1)NC(=O)[C@@H](N)CC(=O)O)C(=O)N[C@@H](CC(=O)O)C(=O)N[C@@H](Cc1ccccc1)C(N)=O` (some centres not stated) gave GLP1R ag 30%.
O=C(COc1ncnc2sccc12)Nc1cccc(S(=O)(=O)N2CCOCC2)c1 was read as GLP-1R inv ag 8%, HEK293 tox -9%, PTHR1 ag -11% and GLP1R ag -12%.
Cc1c(N2C(=O)/C(=C/c3ccccc3)SC2=S)c(=O)n(-c2ccccc2)n1C was read as GLP-1R inv ag inconclusive, HEK293 tox -22%, PTHR1 ag inactive and GLP1R ag -13%.
For Cc1ccc(-c2noc(CN(C(=O)CCCN3C(=O)c4ccccc4C3=O)C(C)C)n2)cc1 the results were GLP-1R inv ag inconclusive, HEK293 tox 4%, PTHR1 ag -11% and GLP1R ag -4%.
O=C(O)C1CCCN1C(=O)NC1CCCCC1 (configuration not stated) was read as GLP-1R inv ag 21%, HEK293 tox 2%, PTHR1 ag inactive and GLP1R ag -6%.
`Cc1ccccc1NS(=O)(=O)c1ccc2[nH]cc(C(=O)NC3CCCCC3)c(=O)c2c1` gave GLP-1R inv ag 10µM*, HEK293 tox -23% and PTHR1 ag -3%.
COC(=O)CC[C@H](N)C(=O)O was read as GLP1R ag 2%.
COc1cc2c(cc1O)CCN[C@@]21CS[C@H]2c3c(OC(C)=O)c(C)c4c(c3C(COC1=O)N1C2C2c3c(cc(C)c(OC)c3O)CC([C@@H]1O)N2C)OCO4 (some centres not stated) was read as GLP1R ag -14%.
For CC(C)c1ccc(NC(=O)C(c2ccccc2)N(C)C(=O)CCc2c[nH]c3ccccc23)cc1 (configuration not stated) the results were GLP-1R inv ag 10µM*, HEK293 tox -2%, PTHR1 ag -3% and GLP1R ag -1%.
For O=C1Nc2ccccc2/C1=N\N=C\c1ccc(O)c(O)c1 the results were GLP-1R inv ag 25%, HEK293 tox 11µM*, PTHR1 ag -32% and GLP1R ag 15%.
Screening Cc1noc(C)c1C(=O)OCC(=O)C12CC3CC(CC(C3)C1)C2 returned GLP-1R inv ag -15%, HEK293 tox -6%, PTHR1 ag -6% and GLP1R ag -1%.
O=C(c1cc2ccccc2o1)N1CCN(C/C=C/c2ccccc2)CC1 was read as GLP-1R inv ag 11µM*, HEK293 tox 4%, PTHR1 ag -31% and GLP1R ag 9%.
COC(=O)c1ccc(/C=N/OCC(=O)NC2CCCC(C)C2C)cc1 (configuration not stated) was read as GLP-1R inv ag inconclusive, HEK293 tox -12%, PTHR1 ag inactive and GLP1R ag 6%.
COc1ccccc1NC(=O)C1(c2ccccc2)CCCC1 was read as GLP-1R inv ag 4µM*, HEK293 tox -4%, PTHR1 ag -9% and GLP1R ag 15%.
`CN1CCN(C(CNS(=O)(=O)c2ccc(Br)cc2)c2ccc3c(c2)OCO3)CC1` (configuration not stated) gave GLP-1R inv ag 10µM*, HEK293 tox 16%, PTHR1 ag 6% and GLP1R ag 9%.
For Cc1cc(Nc2cccc(Cl)c2)nc2ccc(NC(=O)c3cncc(Br)c3)cc12 the results were GLP-1R inv ag 2µM*, HEK293 tox inconclusive, PTHR1 ag -20% and GLP1R ag -5%.
